Sampled rows, rich in hits. Any-hit rate of the full collection: about 3.6%.
Rango complex inh: Rango-importin beta binding inhibition. Q14974. Rango CFP/YFP FRET sensor + importin beta, 45 min. Potency, µM (top dose mostly 92.2 µM), inactives show at the highest dose inhibition of complex formation. 0.031% of 340,000 active. AID 540263; calls by dose curve;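 note: potency is the fitted concentration of half-maximal effect; 0% = DMSO wells and 100% = buffer wells lacking importin beta; nearly all actives have a fitted effect of over 15% in size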
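Inhibition scored from the CFP 486 nm/YFP 530 nm FRET ratio 45 min after adding 0.125 microM importin beta to 50 nM Rango biosensor preincubated 5 min with compound (room temperature, PBS with DTT, Tween-20, BSA). No-importin wells as positive control.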
PI5P4Ka inh: inhibitors of human PI5P4K alpha; 1.2% of 330,000 active; max response, %; P48426; PI5P4Kalpha enzyme, ADP-Glo luminescence, 60 min; active compounds read low; active = max response of -50% or lower; inconclusive = between -30% and -50%; inactive = -30% or higher; note: value at the top dose of about 77 µM; % is set by controls: 0 for no effect and ±100 for the full control effect
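Human PI5P4Kalpha with substrate in 0.038 M HEPES pH 7.4, 0.28 mM EGTA, 0.1% CHAPS, 5% DMSO; reaction started with 5 microM ATP (final), 60 min at room temperature. ADP formed read by ADP-Glo luminescence.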
VDR inhibitor: inhibitors of human vitamin D receptor | 0.93% of 400,000 active | Potency, µM, for inactives: max response, negative = inhibition, most hits filed as inhibitors | P11473 | AID 504847 | VDR-SRC2-3 peptide fluorescence polarization, 2 h; note: potency is the fitted concentration of half-maximal effect; % is set by controls: 0 for no effect and ±100 for the full control effect
Target sequence (P11473 whole entry, looked up): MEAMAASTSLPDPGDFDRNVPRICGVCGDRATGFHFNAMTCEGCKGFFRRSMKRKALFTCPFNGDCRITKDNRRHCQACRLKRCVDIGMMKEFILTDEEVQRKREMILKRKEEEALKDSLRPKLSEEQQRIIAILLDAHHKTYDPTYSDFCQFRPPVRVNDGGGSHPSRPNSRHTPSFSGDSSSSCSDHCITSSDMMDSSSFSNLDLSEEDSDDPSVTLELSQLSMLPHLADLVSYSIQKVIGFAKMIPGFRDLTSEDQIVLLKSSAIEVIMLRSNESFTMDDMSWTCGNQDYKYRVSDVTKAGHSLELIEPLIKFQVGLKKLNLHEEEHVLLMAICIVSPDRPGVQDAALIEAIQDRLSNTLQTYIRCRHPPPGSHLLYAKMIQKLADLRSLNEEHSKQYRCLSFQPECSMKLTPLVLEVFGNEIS
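Reagent solutions, kept cold and dark, are dispensed first; compounds are then pinned in at 23 nl, plates briefly spun, and incubated 2 h at ambient temperature. Inhibition of VDR–SRC2-3 peptide binding is read by fluorescence polarization.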
PLK1 PBD block: inhibitors of human PLK1 polo-box domain binding | P53350 | Plk1 PBD binding of FITC phosphopeptide, fluorescence polarization | Potency, µM, inactives show max response, negative = inhibition, usual class: inhibitors | 2.8% of 360,000 active | AID 720504; note: potency is the fitted concentration of half-maximal effect; series mostly up to about 57 µM; % is set by controls: 0 for no effect and ±100 for the full control effect; nearly all actives have a fitted effect of over 65% in size
Rango dissoc inh: inhibitors of RanGTP-induced Rango-importin beta complex dissociation | 0.071% of 340,000 active | Biochemical FRET Rango-importin beta, RanGTP-induced dissociation | Potency, µM (doses to about 46.1 µM), for inactives: at the highest dose activity change, negative = inhibition; calls by dose curve; note: potency is the fitted concentration of half-maximal effect; % of control where 0% means no effect; nearly all actives have a fitted effect of over 45% in size
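Rango FRET biosensor (snurportin-1 IBB flanked by N-terminal EYFP and C-terminal CFP10) at 0.1 uM, with 0.25 uM importin beta in PBS, 1mM DTT, 0.02% Tween-20, 0.1% BSA. 0.6 uM Ran, 2mM GTP and 0.2 uM RCC1 were then added for 45 min at room temperature. Inhibition read as loss of FRET rise.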
KAT2A inh: inhibitors of human GCN5L2 histone acetyltransferase; GCN5L2 HAT assay, ThioGlo1 CoA-SH fluorescence; Potency, µM (series often up to 58.9 µM), for inactives: at the highest dose activity change, negative = inhibition, hits mostly inhibitors; 0.21% of 390,000 active; AID 504327; note: potency is the fitted concentration of half-maximal effect; % is set by controls: 0 for no effect and ±100 for the full control effect
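GCN5L2 (20 nM) in 50mM HEPES pH 7.5, 0.1mM EDTA, 0.01% Tween-20 preincubated 15 min with compounds at room temperature. Reaction started with H3(1-25) 75uM, acetyl-CoA 70uM, ThioGlo1 50uM; CoA-thiol fluorescence (Ex340/Em540) read at 0 and 20 min.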
The depositor's hits bear a star; ? = inconclusive; · = not tested or not shown; ! = repeats disagree. Unless noted, calls come from the whole dose curve; as a rule, active = well fitted curve in the direction sought with a large enough effect; inconclusive = small, poorly fitted or top-dose-only effect, or another doubt; inactive = no such curve, though single readings can be large; an effect the other way counts as inactive or inconclusive.

SMILES	Rango complex inh	PI5P4Ka inh	VDR inhibitor	PLK1 PBD block	Rango dissoc inh	KAT2A inh
Cc1cc(C)cc(OCC(=O)NC(Cc2c[nH]c3ccccc23)C(=O)O)c1 (stereo unspecified)	·	·	-2%	·	·	1%
O=S(=O)(NCc1cc(-c2ccccc2Cl)no1)c1ccc(Cl)cc1	2%	?	18µM*	3.8µM*	-3%	-9%
Cn1c(=O)c2c(=O)cc(NNC(=O)CC#N)[nH]c2n(C)c1=O	1%	-24	-26%	30µM*	15%	-2%
O=C(NCCN1C(=O)S/C(=C\c2cccnc2)C1=O)C1=NN(c2ccccc2)C(=O)CC1	3%	-67*	28µM*	3.8µM*	3%	-7%
COc1ccc([N+](=O)[O-])cc1NC(=S)NC(=O)C(C)(C)C	4%	7	18%	?	12%	-1%
CCc1ccc(N=C2NC(=O)CC(C(=O)Nc3ccc(OC)cc3)S2)cc1 (stereo unspecified)	·	·	?	·	·	-10%
CC1(c2ccccc2)CC(C)(C)N2C(=O)C3(C(C#N)=C(N)Oc4cc(O)ccc43)c3cccc1c32 (stereo unspecified)	0%	·	-10%	-1%	7%	-9%
CCCSc1nnc(NC(=O)CSc2sc3c(O)cc(=O)[nH]c3c2C#N)s1	-1%	-72*	-1%	17µM*	-15%	?
Cc1ccc(CSc2nc(=O)c3c(C)cc(C)nc3n2C2CC2)cc1	·	·	13%	·	·	0%
CCc1ccc(S(=O)(=O)c2cn(C)c3cc(N4CCC(C)CC4)c(F)cc3c2=O)cc1	·	·	18%	·	·	1%
Cc1cccc(C)c1Nc1nnc(SC/C(O)=C(\C#N)c2nc3ccccc3[nH]2)s1	?	-68*	8%	-19%	15µM*	-13%
CCOC(=O)c1c(NC(=O)c2cc(=O)c3cc(C)cc(C)c3o2)sc(C)c1C	·	·	1%	·	·	-13%
O=S(=O)(c1ccc(-c2n[nH]c(=S)o2)cc1)N1CCCCC1	-4%	-77*	11%	?	28%	-1%
O=S(=O)(c1ccc(=S)[nH]c1)N1CCCCC1	?	-1	-16%	?	-1%	27%
CC(=O)N(CCC(Cc1ccccc1)c1ccco1)Cc1ccco1 (stereo unspecified)	3%	?	?	-12%	-7%	2%
N#Cc1c(NC(=S)NC(=O)c2ccccc2)sc2c1CCC2	5%	-30	?	?	-21%	-7%
COC(=O)CSCc1nc2ccccc2[nH]c1=O	-5%	3	?	12µM*	?	-3%
COc1ccc(C2Nc3ccccc3C(=O)N2Cc2ccccc2)cc1COc1ccc([N+](=O)[O-])cc1 (stereo unspecified)	·	·	-9%	·	·	·
Cc1cc(/C=C2\SC(=S)NC2=O)c(C)n1-c1ccccc1	?	-83*	7%	?	?	-21%
O=C(Nc1ccc(NC(=O)c2ccccc2Br)cc1)c1ccccc1	0%	-6	-19%	-5%	-11%	1%
CCOCCc1nnc(NC(=O)c2cccc(F)c2)s1	?	2	-6%	27µM*	-6%	-1%
Cc1ccc(C(c2ccc(C)o2)c2cccc([N+](=O)[O-])c2O)o1	-7%	-56*	9%	?	0%	-4%
S=C(SSC(=S)N1CCOCC1)N1CCOCC1	·	-88*	·	1.5µM*	·	·
CC1=C([N+](=O)[O-])C(c2ccc(Cl)cc2)NC(=O)N1C (stereo unspecified)	5%	?	?	3µM*	-7%	-5%
COC1=C/C(=C/c2c(N)n3c(nc2=O)sc2cc(S(C)(=O)=O)ccc23)C=CC1=O	?	-76*	-10%	77%	?	-11%
SMILES	Rango complex inh	PI5P4Ka inh	VDR inhibitor	PLK1 PBD block	Rango dissoc inh	KAT2A inh
CC(CNC(=O)c1cc2ccccn2n1)c1ccccc1 (stereo unspecified)	·	·	9%	·	·	-7%
CC(=O)N1c2ccc(S(=O)(=O)N3CCC(C(=O)Nc4cccc(C)c4C)CC3)cc2CC1C (stereo unspecified)	2%	-14	-30%	24µM*	-16%	-4%
O=C(O)c1cccc(-c2nnn(Cc3ccccc3Cl)n2)c1	3%	?	-25%	21µM*	0%	-2%
CC(=O)OC1C(=O)N(Cc2ccccc2)C1c1ccc(C)cc1 (stereo unspecified)	?	-6	-17%	27µM*	0%	·
CN(C)C(=O)Nc1ccc(Oc2ccc(Cl)cc2)cc1	·	·	2%	·	·	-12%
COc1ccc(C2C3C=CCC(c4cccc(-c5ccc(N(C)C)cc5)c4)C3C(=O)N2Cc2ccccc2)cc1Cl (stereo unspecified)	·	·	11%	·	·	·
COC(=O)N1C(C)=Cc2ccccc2C1CC(C)=O (stereo unspecified)	·	·	6%	·	·	·
CCOc1ccc(NC(=O)CCS(=O)(=O)c2ccc3c(c2)n(C)c(=O)c(=O)n3C)cc1	·	·	19%	·	·	-3%
CCOC(=O)C1C(=O)N(C(=O)c2cncc(Br)c2)CC1c1ccccc1 (stereo unspecified)	3%	?	?	3µM*	19%	0%
COC(=O)C1=C(C)NC(=O)NC1c1cn(-c2ccccc2)nc1-c1ccc(OC)c(Br)c1 (stereo unspecified)	·	·	-6%	·	·	-19%
O=C(Cc1ccccc1)NNC(=O)Cc1ccccc1	?	2	16%	-11%	-10%	3%
O=S(=O)(c1ccc(Cl)cc1)N1CCN(c2nc(-c3ccccc3)nc3ccccc23)CC1	·	·	-14%	·	·	·
Cc1ccc(CNC(=O)CSc2nc3ccsc3c(=O)n2-c2ccc(Br)cc2)cc1	·	·	9%	·	·	-2%
CC(=O)C(Cl)C(=O)Nc1ccccc1 (stereo unspecified)	-5%	0	14µM*	2.7µM*	-3%	-6%
COc1cc(/C=C2\C(=O)N(c3ccc(NC(C)=O)cc3)N=C2c2ccccc2)ccc1O	0%	-11	?	24µM*	18%	7%
O=C(CCC1CCCC1)NNC(=O)c1cc2ccccc2cc1O	?	-15	25%	-26%	18µM*	-4%
CC1=NN(c2ccccc2)C(=O)/C1=C\c1c(C)[nH]n(-c2ccccc2)c1=O	1%	·	-7%	2%	-20%	48%
OCCCNCc1ccc(Cl)cc1Cl	-5%	-4	9%	30µM*	-1%	0%
CCCn1c(C)cc(/C=C(\C#N)C(=O)O)c1C	-1%	-16	-2%	-13%	17%	-17%
Cc1cccc(C(=O)Nc2sc(-c3ccccc3)cc2C(=O)O)c1	?	-29	-24%	?	-22%	-24%

Screens deposited in PubChem by National Center for Advancing Translational Sciences (NCATS).
